# Assay results taken from article PMC7862700, “An all-to-all approach to the identification of sequence-specific readers for epigenetic DNA modifications on cytosine”.
# Assays:
# Experiment in all cases: DAPPL (digital affinity profiling via proximity ligation, sequencing); 10 mM Tris-HCl pH 7.5, 50 mM NaCl, 1 mM DTT, 4% glycerol, room temperature, 30 min; GST-TFs on glutathione beads, 16-mer random dsDNA library, 0.1% formaldehyde crosslink after washing; high values mean tight binding
# FEV = target: T1, FEV (Homo sapiens, UniProt Q99581 1-238); conditions: protein: recombinant; tags: N-terminal GST; dsDNA, one strand shown
# T1 sequence: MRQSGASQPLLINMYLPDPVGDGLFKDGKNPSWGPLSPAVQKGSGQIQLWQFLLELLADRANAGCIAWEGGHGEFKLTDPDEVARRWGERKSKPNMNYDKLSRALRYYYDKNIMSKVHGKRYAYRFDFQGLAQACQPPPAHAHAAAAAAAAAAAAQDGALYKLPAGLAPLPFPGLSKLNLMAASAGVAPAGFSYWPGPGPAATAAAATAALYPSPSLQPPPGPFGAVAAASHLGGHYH
# In short: (§1)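 A tag-only sample was pooled with DNA-barcoded human transcription factors that had been expressed in yeast as GST fusions and captured on glutathione beads. The pools were incubated for 30 min at room temperature with 200 nmole of a random double-stranded 16-mer DNA library in Tris/NaCl/DTT/glycerol buffer, then washed, crosslinked with 0.1% formaldehyde, proximity-ligated (BsaI/T4 ligase, 1 h, 37 °C), PCR-amplified and sequenced on an Illumina NextSeq500. Binding signal is each hexamer's read frequency for a factor divided by its frequency for the tag-only sample.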
# ETV5 = ETV5 (Homo sapiens, UniProt P41161 1-510); conditions: protein: recombinant; tags: N-terminal GST; dsDNA, one strand shown
# ETV5, sequence (P41161 whole entry): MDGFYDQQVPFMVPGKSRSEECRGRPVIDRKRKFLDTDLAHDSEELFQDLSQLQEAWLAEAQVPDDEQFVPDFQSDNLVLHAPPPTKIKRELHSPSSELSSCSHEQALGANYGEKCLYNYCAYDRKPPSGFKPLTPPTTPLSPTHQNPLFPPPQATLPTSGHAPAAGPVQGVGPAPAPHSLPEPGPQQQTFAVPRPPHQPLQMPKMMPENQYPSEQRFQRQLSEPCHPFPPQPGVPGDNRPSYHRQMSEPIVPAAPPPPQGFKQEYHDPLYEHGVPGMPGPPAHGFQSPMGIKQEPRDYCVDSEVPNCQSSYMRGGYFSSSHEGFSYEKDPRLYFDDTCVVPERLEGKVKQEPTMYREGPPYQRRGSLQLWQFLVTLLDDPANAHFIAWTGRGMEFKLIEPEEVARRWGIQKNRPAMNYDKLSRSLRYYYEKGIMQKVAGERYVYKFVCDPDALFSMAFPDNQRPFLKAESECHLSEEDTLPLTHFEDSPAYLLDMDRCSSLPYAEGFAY
# In short: as §1
# HSF1 = HSF1 (Homo sapiens, UniProt Q00613 1-529); conditions: protein: recombinant; tags: N-terminal GST; chain copies: 3; dsDNA, one strand shown
# HSF1, sequence (Q00613 whole entry): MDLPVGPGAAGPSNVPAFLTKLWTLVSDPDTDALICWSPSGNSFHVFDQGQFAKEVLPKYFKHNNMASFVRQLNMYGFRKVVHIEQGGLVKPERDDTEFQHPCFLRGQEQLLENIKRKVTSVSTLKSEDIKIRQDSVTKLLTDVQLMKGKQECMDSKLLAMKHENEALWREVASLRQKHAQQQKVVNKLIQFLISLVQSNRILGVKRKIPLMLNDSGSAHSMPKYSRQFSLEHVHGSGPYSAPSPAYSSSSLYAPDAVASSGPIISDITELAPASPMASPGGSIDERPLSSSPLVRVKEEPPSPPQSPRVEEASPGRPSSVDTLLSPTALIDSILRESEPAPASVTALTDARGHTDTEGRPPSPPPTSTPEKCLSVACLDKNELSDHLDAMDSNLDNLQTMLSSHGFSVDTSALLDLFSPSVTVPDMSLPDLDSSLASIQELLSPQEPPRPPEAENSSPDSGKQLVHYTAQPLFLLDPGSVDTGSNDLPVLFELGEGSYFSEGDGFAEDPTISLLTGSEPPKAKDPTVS
# In short: as §1
# SPIC = target: T2, SPIC (Homo sapiens, UniProt Q8N5J4 1-248); conditions: protein: recombinant; tags: N-terminal GST; dsDNA, one strand shown
# T2 sequence: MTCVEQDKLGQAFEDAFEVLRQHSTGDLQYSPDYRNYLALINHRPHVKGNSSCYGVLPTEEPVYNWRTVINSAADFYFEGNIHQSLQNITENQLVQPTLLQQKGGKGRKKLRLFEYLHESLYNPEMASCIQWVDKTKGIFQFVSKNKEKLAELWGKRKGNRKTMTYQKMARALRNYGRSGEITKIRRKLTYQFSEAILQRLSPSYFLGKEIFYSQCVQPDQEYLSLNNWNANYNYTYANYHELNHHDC
# In short: as §1
# ELF4 = ELF4 (Homo sapiens, UniProt Q99607 1-663); conditions: protein: recombinant; tags: N-terminal GST; dsDNA, one strand shown
# ELF4, sequence (Q99607 whole entry): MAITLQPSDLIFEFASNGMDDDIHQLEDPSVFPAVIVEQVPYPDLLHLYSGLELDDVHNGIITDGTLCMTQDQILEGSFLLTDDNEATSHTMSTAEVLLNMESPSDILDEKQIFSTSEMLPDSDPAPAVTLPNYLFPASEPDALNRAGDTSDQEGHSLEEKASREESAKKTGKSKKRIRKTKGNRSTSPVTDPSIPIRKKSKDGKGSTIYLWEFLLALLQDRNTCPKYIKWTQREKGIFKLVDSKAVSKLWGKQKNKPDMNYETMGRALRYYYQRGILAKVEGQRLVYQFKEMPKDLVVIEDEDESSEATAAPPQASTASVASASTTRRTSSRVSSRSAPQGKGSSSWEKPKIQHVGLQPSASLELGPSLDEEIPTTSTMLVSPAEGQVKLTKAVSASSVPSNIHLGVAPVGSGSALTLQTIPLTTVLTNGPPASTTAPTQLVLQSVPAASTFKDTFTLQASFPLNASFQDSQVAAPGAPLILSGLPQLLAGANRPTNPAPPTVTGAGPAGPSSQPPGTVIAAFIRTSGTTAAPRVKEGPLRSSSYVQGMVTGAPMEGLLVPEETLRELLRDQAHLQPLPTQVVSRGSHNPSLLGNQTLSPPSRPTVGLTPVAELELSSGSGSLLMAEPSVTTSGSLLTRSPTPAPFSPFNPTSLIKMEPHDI
# In short: as §1
# ELK4 = target: T3, ELK4 (Homo sapiens, UniProt P28324-2 1-405); conditions: protein: recombinant; tags: N-terminal GST; dsDNA, one strand shown
# T3 sequence: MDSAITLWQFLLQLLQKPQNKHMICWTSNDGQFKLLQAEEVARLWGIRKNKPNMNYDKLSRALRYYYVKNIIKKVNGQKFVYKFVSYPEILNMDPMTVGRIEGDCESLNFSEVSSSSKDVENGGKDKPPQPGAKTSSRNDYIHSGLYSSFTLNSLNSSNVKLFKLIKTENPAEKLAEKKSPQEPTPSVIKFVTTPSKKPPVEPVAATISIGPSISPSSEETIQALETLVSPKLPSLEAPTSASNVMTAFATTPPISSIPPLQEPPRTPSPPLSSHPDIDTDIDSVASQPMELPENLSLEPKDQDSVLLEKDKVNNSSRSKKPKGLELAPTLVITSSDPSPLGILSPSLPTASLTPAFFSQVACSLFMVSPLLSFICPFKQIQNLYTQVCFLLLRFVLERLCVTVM
# In short: as §1
# ETV2 = target: T4, ETV2 (Homo sapiens, UniProt O00321 1-342); conditions: protein: recombinant; tags: N-terminal GST; dsDNA, one strand shown
# T4 sequence: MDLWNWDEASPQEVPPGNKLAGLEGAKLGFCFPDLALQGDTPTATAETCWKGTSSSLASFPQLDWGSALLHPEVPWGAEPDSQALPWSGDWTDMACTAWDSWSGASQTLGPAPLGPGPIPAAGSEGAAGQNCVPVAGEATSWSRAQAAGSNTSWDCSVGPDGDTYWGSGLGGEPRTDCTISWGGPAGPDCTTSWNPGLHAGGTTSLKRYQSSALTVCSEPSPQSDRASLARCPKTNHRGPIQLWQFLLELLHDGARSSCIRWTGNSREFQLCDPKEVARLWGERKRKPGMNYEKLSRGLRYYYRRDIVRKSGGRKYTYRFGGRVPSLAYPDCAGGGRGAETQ
# In short: as §1
# ELF3 = target: T5, ELF3 (Homo sapiens, UniProt P78545 1-371); conditions: protein: recombinant; tags: N-terminal GST; dsDNA, one strand shown
# T5 sequence: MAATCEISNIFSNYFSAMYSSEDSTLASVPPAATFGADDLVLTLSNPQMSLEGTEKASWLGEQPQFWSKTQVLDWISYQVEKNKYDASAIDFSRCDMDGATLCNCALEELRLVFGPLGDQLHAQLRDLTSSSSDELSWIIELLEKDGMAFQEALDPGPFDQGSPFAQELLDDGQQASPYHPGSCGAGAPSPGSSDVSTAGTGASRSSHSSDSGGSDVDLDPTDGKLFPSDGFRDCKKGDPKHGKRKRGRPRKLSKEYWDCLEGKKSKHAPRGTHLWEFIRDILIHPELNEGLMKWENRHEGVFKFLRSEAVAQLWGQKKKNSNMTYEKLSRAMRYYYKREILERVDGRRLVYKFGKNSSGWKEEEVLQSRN
# In short: as §1
# CRX = CRX (Homo sapiens, UniProt O43186 1-299); conditions: protein: recombinant; tags: N-terminal GST; dsDNA, one strand shown
# CRX, sequence (O43186 whole entry): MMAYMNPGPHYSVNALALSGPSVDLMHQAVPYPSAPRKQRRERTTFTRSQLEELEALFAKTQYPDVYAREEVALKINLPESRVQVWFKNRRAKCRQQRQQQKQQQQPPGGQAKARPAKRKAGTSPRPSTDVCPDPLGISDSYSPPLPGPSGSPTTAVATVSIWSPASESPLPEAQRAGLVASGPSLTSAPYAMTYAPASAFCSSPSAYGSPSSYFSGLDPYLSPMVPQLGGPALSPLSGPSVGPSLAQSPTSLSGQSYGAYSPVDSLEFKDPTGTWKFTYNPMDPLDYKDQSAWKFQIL
# In short: as §1
# ETV1 = ETV1 (Homo sapiens, UniProt P50549 1-477); conditions: protein: recombinant; tags: N-terminal GST; dsDNA, one strand shown
# ETV1, sequence (P50549 whole entry): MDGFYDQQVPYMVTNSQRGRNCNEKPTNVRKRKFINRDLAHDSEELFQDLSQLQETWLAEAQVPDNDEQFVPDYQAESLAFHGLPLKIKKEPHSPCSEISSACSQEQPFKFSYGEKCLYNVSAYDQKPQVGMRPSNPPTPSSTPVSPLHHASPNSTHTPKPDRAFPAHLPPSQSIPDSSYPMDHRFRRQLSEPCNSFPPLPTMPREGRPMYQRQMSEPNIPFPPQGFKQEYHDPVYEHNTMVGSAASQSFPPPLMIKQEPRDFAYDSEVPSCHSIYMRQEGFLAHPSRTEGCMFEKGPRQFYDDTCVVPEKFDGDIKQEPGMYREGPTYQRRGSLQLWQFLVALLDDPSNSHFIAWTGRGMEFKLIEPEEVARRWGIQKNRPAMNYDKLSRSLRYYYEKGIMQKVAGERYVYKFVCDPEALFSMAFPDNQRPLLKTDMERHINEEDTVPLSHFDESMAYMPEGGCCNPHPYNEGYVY
# In short: as §1
sequence,measurement,setting,value
CTTACC,binding signal,FEV,"1.25 fold enrichment (6-mer frequency, TF over GST control)"
same,binding signal,ETV5,"1.21 fold enrichment (6-mer frequency, TF over GST control)"
same,binding signal,HSF1,"1.26 fold enrichment (6-mer frequency, TF over GST control)"
same,binding signal,SPIC,"1.34 fold enrichment (6-mer frequency, TF over GST control)"
same,binding signal,ELF4,"1.25 fold enrichment (6-mer frequency, TF over GST control)"
same,binding signal,ELK4,"1.27 fold enrichment (6-mer frequency, TF over GST control)"
same,binding signal,ETV2,"1.27 fold enrichment (6-mer frequency, TF over GST control)"
same,binding signal,ELF3,"1.27 fold enrichment (6-mer frequency, TF over GST control)"
same,binding signal,CRX,"1.58 fold enrichment (6-mer frequency, TF over GST control)"
same,binding signal,ETV1,"1.28 fold enrichment (6-mer frequency, TF over GST control)"
